# Results taken from PubChem BioAssay (NCI).
# This is part of a sample that, as a whole, favours compounds with a hit. Of some 83,000 tested, about 20% had one in any assay.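 Compound tested at a single concentration for 48 hours in 96-well plates; a percent growth value below 10 was scored as active.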 Activity calls are given as the source filed them.
# Tested on: SNB-75 CNS
# Test: NCI-60 one-dose screen, 48 h (100 = growth as untreated, 0 = no growth, -100 = all killed)
# Details: 10 µM unless noted
row,SMILES,growth
1,CCN(CC)c1nc(SCC(=O)Nc2nc3ccc(C)cc3s2)nc(-c2ccccc2)c1C#N,85.6% (inactive)
2,Cn1cc(-c2csc(-c3cccc(F)c3)n2)c2cccnc21,-29.4% [100 µM] (active)
3,CCN1CCN(c2cc(C)nc(NCc3cc(Nc4ccnc5cc(Cl)ccc45)ccc3F)n2)CC1,79% (inactive)
4,CSc1n(Cc2ccc3ccccc3c2)c(C)c[n+]1Cc1ccc2ccccc2c1,-32.4% (active)
5,NC(=N\N=C/c1cccc([N+](=O)[O-])c1)/C(N)=N\N=C/c1cccc([N+](=O)[O-])c1,35.1% (inactive)
6,COc1ccc(-c2csc(C3=C(O)CN(C(C)C)C3=N)n2)cc1OC,112% (inactive)
7,COc1ccc(-c2ccc3c(c2)sc2nc(-c4ccc(F)cc4)cn23)cc1,98.9% (inactive)
8,Cc1ccc(S(=O)(=O)NCC[C@@H]2C[C@H]2c2cc3ccccc3s2)cc1,82.7% (inactive)
9,Cc1cccc(NC(=O)CSc2nc3ccccc3[nH]2)c1,84.2% (inactive)
10,C[n+]1cc2cc(C(N)=O)[nH]c3c(=N)c(Cl)c(N)c1c23,86.3% (inactive)
11,CCN(CC)CCCNc1ccc(Nc2ccc(OC)cc2)cc1,80% (inactive)
12,O=C1C=C[C@]2(C[C@@H](c3cccc(C(F)(F)F)c3)O[C@@H](c3cccc(C(F)(F)F)c3)O2)O1,57.9% (inactive)
13,Cc1nc2c(c(N3CCCc4ccccc43)n1)CCC2,20.4% (inactive)
14,Cc1cc(Cl)nc(NCc2cc(Nc3ccnc4cc(Cl)ccc34)ccc2F)n1,83.3% (inactive)
15,COc1ccc(NC(=O)CSc2nnc(-c3cc(-c4ccc(S(N)(=O)=O)cc4)nc4ccccc34)n2-c2ccccc2)cc1,55.7% (inactive)
16,COc1ccc(-c2nc3ccc4[nH]ncc4c3c3c2CCCC3)cc1B(O)O,18.9% (inactive)
17,CC/C=C\C[C@H](O)C/C=C1/C(=O)C=C[C@@H]1C/C=C\CCCCO,76.1% (inactive)
18,O=C(/C=C/c1c(Cl)nc2sccn12)c1nccs1,67.1% (inactive)
19,O=c1[nH]ccc2nc(N3CCC(O)CC3)nc(Nc3ccc(N4CCOCC4)cc3)c12,63.5% (inactive)

row,SMILES,growth
1,COc1ccc2c(c1)CCCN2c1c2ccccc2nc2ccccc12,0.187% (active)
2,COc1ccc(N=C(c2ccccc2)C2C(=O)c3ccccc3C2=O)cc1,76.3% (inactive)
3,Cc1c(O)cc(-c2cnc(N/N=C\c3ccc(Cl)cc3)s2)c(O)c1C,94.2% (inactive)
4,NS(=O)(=O)c1ccc(-n2nc(C(=O)N/N=C\c3ccc(F)cc3)cc2-c2ccc(Cl)cc2)cc1,57.1% (inactive)
5,CCN1CCN(c2nc(C)cc(NCc3cc(Nc4ccnc5cc(Cl)ccc45)ccc3F)n2)CC1,-34.7% (active)
6,COc1ccc2[nH]c(O)c(/C=c3/cc4c(c(-c5ccc(F)c(OC)c5)n3)=Nc3ccccc3-4)c2c1,92.1% (inactive)
7,CCCCCS(=O)(=O)Nc1ccc(C(=O)O)cc1,92.3% (inactive)
8,CN(C)CC1C(=O)O[C@H]2[C@H]1CC/C(COC(=O)c1cc3ccccc3[nH]1)=C\CC[C@@]1(C)O[C@@H]21 (some centres not stated),-59.6% (active)
9,N#CC1=C(c2ccc(Br)cc2)NC(SCC(=O)c2ccc(Br)cc2)NC1=O (configuration not stated),98.7% (inactive)
10,O=c1c2c3c(sc2n2c(-c4cn(-c5ccccc5)nc4-c4ccc(Cl)cc4)nnc2n1Cc1ccccc1)CCCC3,66.8% (inactive)
11,COc1cc(/C=C/C(=O)c2cccc(-n3cc(-c4ccccc4)[nH]c3=O)c2)ccc1O,46.8% (inactive)
12,CCCCCCCCCOc1c(OC)cc(C2CC(=O)Nc3c2c(C)nn3-c2nc3ccccc3[nH]2)cc1OC (configuration not stated),-48.8% (active)
13,Cc1ccc2c(c1)Sc1c(ccc3ccccc13)N2,51.8% (inactive)
14,CC(C)(C)C(CCc1ccc(Cl)cc1)N1CCN(C2CCCCC2)CC1 (configuration not stated),77.7% (inactive)
15,COc1ccc(C2=NN(C(=O)c3cc(OC)c(OC)c(OC)c3)C(c3ccc(Cl)cc3)C2)cc1OC (configuration not stated),21.9% (inactive)
16,Cc1cc(NCc2cc(Nc3ccnc4cc(Cl)ccc34)ccc2F)nc(N2CCSCC2)n1,-31.7% (active)
17,N#Cc1c(-c2cccc(Cl)c2)cc(-c2cccc(F)c2)[nH]c1=O,85.8% (inactive)
18,O=C(CSc1nnc(-c2ccc(NC(=O)c3cccnc3)cc2)o1)N[C@@H](Cc1ccc(O)cc1)C(=O)O,98.9% (inactive)
